Sampled rows, rich in hits. Any-hit rate of the full collection: about 2.2%.
Calb FLC: C. albicans growth inhibition with fluconazole, primary screen, CaCi-2 strain, Alamar Blue fluorescence. C. albicans CaCi-2 (fluconazole-resistant clinical isolate) + fluconazole, 48 h. growth inhibition, % (concentration not given with the values). 300,000 compounds, 0.57% hits;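 active = growth inhibition above about 58% in most replicates, limit read from the data, passing the limit was not always enough; inconclusive = exactly half the replicates above a set limit; inactive = most replicates below a set limit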;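 also: all wells also contain fluconazole at 8 µg/ml as a sub-toxic cotreatment; 0% = median of DMSO wells and 100% = median of geldanamycin control wells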
Beta cell apopt: inhibitors of cytokine-induced beta cell apoptosis, primary screen, luminescence; INS-1E cytokine-induced death, ATP luminescence, 48 h; percent of positive-control rescue, neutral wells zero; protection from apoptosis, % (no concentration beside the values); 300,000 compounds, 0.8% hits;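 active = Every replicate reaches about 75%, or at least half do and their mean reaches it too, limit read from the data; inconclusive = At least half of replicates reach the limit but their mean does not; inactive = Under half of replicates reach the limit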;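 also: 0% = cytokine-treated negative control wells and 100% = positive control rescue; higher means more ATP so stronger rescue from cytokine killing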
PfHsp90 set2: growth inhibition of PfHsp90-expressing yeast, primary screen, antimalarial PfHsp90 inhibitor project, S. cerevisiae, BacTiter-Glo luminescence, single point, set 2 | 310,000 compounds, 0.32% hits | BacTiter-Glo ATP, 48 h; yeast lacking PDR1 and PDR3 efflux regulators | inhibition, % at 9.4 µM | AID 504621, 2011;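 active = every replicate shows inhibition above about 80%, whatever the replicate mean, limit read from the data; inconclusive = mean inhibition reaches the set limit but some replicate falls short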;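 also: 0% = DMSO neutral controls and 100% = 20 µM radicicol positive controls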
Shn3 3UTR inh: reduction of Shn3 3'UTR firefly luciferase signal, primary screen, Schnurri-3 inhibitor project, cell-based, Clone20 osteoblasts, set 2; Clone20 osteoblast Shn3 3'UTR firefly luciferase, 24 h; inhibition, % at 12.5 µM; 360,000 compounds, 0.52% hits; AID 588674, 2011;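 active = mean inhibition of at least 75% with every replicate also reaching 75%; inconclusive = mean inhibition at least 75% but some replicate below; inactive = mean inhibition below 75%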;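 also: 0% = median of neutral control wells and 100% = pilot-screen positive control compound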
CSC inhib: cancer stem cell viability inhibitors, primary screen, luminescence. cancer stem cell-like cells viability. inhibition, % at 7.5 µM. 300,000 compounds, 1.1% hits. AID 2717, 2010; in the data active = inhibition above about 75%; inconclusive = no clear call, values can overlap the other calls; tested in HMLE shEcad cells
* hit, by the source's call.

What do the screens show for `NC(=O)c1ccc(NC(=O)CN2C(=O)NC(c3ccccc3)(c3ccccc3)C2=O)cc1`?
Calb FLC: 1.9; Beta cell apopt: -8.4; PfHsp90 set2: -7.5; Shn3 3UTR inh: 6.0; CSC inhib: -15.0

What do the screens show for `O=C1/C(=C\c2cc([N+](=O)[O-])ccc2O)SC(=S)N1Cc1ccc(Cl)cc1`?
Calb FLC: 85.5*; Beta cell apopt: 4.0; PfHsp90 set2: 11.7; Shn3 3UTR inh: 28.1; CSC inhib: 104.4*

What do the screens show for `CN(CC(=O)Nc1cccc(S(=O)(=O)N2CCOCC2)c1)CC(=O)Nc1ccc(Cl)c(C(F)(F)F)c1`?
Calb FLC: 8.4; Beta cell apopt: 4.1; PfHsp90 set2: -14.0; Shn3 3UTR inh: 88.1*; CSC inhib: 3.4

How did O=C(NN1CCCCCC1)c1ccccc1F do in these assays?
PfHsp90 set2: -11.8; Shn3 3UTR inh: 1.7

What do the screens show for `COc1ccc(-c2cc([C@H]3[C@H]4C=CC[C@@H](C)[C@@H]4C(=O)N3Cc3ccccc3)ccc2F)cc1`?
Calb FLC: 7.8; Beta cell apopt: 1.2; PfHsp90 set2: 2.7; Shn3 3UTR inh: 2.3; CSC inhib: 77.4*

Results for Cc1nc2sc3c(NCc4ccco4)ncnc3c2c2c1COC(C)(C)C2 ?
Calb FLC: -5.8; Beta cell apopt: 0.2; PfHsp90 set2: -15.0; Shn3 3UTR inh: 5.8; CSC inhib: 85.2*

What do the screens show for `COc1cccc(/C=N/NC(=O)c2cc(-c3cccn3C)n[nH]2)c1O`?
Calb FLC: 103.2*; Beta cell apopt: 26.0; PfHsp90 set2: -20.2; Shn3 3UTR inh: 72.9; CSC inhib: 87.2*

How did CC1CCN(S(=O)(=O)c2ccc3c(c2)C(=NO)c2cc(S(=O)(=O)N4CCC(C)CC4)ccc2-3)CC1 do in these assays?
Beta cell apopt: 103.9*; PfHsp90 set2: -8.5; Shn3 3UTR inh: 95.0*; CSC inhib: 113.1*

How did Cc1cc(Nc2cccc(Cl)c2)nc(NCc2ccccc2)n1 do in these assays?
Calb FLC: inconclusive; Beta cell apopt: 106.8*; PfHsp90 set2: -8.3; Shn3 3UTR inh: 86.9*; CSC inhib: 108.2*

What do the screens show for `CCC(=O)Nc1ccc(C(=O)OCc2ccccc2)cc1`?
Calb FLC: 5.1; Beta cell apopt: -0.9; Shn3 3UTR inh: -5.1; CSC inhib: 10.8

How did O=C(CSc1nc2nc(-c3cccs3)cc(C(F)(F)F)c2c(=O)[nH]1)Nc1c(F)c(F)c(F)c(F)c1F do in these assays?
Calb FLC: 22.8; Beta cell apopt: 14.5; Shn3 3UTR inh: 17.9; CSC inhib: 88.1*

Results for CC1(C)[C@@H](O)CC[C@]2(C)[C@H]3C(=O)C=C4[C@@H]5C[C@@](C)(C(=O)O)CC[C@]5(C)CC[C@@]4(C)[C@]3(C)CC[C@@H]12 ?
Calb FLC: 5.5; Beta cell apopt: -5.3; PfHsp90 set2: -20.2; Shn3 3UTR inh: -6.0; CSC inhib: -5.1

Results for O=C1c2ccccc2C(=O)c2c(Nc3ccc(CCO)cc3)ccc(O)c21 ?
Calb FLC: -5.2; Beta cell apopt: 21.9; PfHsp90 set2: 6.9; Shn3 3UTR inh: 10.7; CSC inhib: 88.3*

What do the screens show for `Cc1ccc(-n2c(Cc3ccccc3)n[nH]c2=S)c(C)c1`?
Calb FLC: 72.0*; Beta cell apopt: -6.9; PfHsp90 set2: 9.1; Shn3 3UTR inh: -4.6; CSC inhib: 7.0

Results for CCN(C(=O)c1ccc(S(=O)(=O)N(C)C)cc1)C(C)C(=O)Nc1ccc(C)cc1 (configuration not stated) ?
Calb FLC: 2.1; Beta cell apopt: 0.6; PfHsp90 set2: 2.8; Shn3 3UTR inh: 21.7; CSC inhib: -8.7

Results for CC1(C(=O)NC(=S)NNC(=O)c2ccncc2)CCCCC1 ?
Calb FLC: -5.0; PfHsp90 set2: 22.2; Shn3 3UTR inh: 16.0; CSC inhib: 0.6

What do the screens show for `COc1cccc2c1C(=O)c1c(O)c3c(c(O)c1C2=O)CC(O)(C(=O)CO)CC3OC1CC(N(C)C)C(O)C(C)O1` (configuration not stated)?
PfHsp90 set2: 105.7*; Shn3 3UTR inh: 96.9*

What do the screens show for `O=C1NC(Cc2ccc(O)cc2)c2nc3ccc(Cl)cc3c(=O)n2-c2ccc(Cl)cc21` (configuration not stated)?
Beta cell apopt: 4.9

Results for Cc1cc(Sc2ncnc(N)c2[N+](=O)[O-])ncn1 ?
Calb FLC: 101.1*; Beta cell apopt: -40.8; PfHsp90 set2: -3.0; Shn3 3UTR inh: 98.6*; CSC inhib: 37.0

How did CC(C)Oc1ccc(S(=O)(=O)N2CCOCC2)cc1NC(=O)C1=NN(c2ccccc2)C(=O)CC1 do in these assays?
PfHsp90 set2: -10.7; Shn3 3UTR inh: 11.3

Results for O=C(N/N=C/c1ccc(Cl)cc1Cl)Nc1ccccc1 ?
Calb FLC: 117.0*; Beta cell apopt: 2.9; PfHsp90 set2: 1.8; Shn3 3UTR inh: -54.4; CSC inhib: 30.1

How did COc1ccc(C(=O)N[C@H](C(=O)NC2CCCCC2)C(C)C)cc1 do in these assays?
Beta cell apopt: 1.7; Shn3 3UTR inh: 0.7; CSC inhib: -3.9

Results for O=C(Nc1ccccc1N1CCCCC1)c1ccc(Cl)c([N+](=O)[O-])c1 ?
Calb FLC: 27.1; Beta cell apopt: 1.0; PfHsp90 set2: -3.3; Shn3 3UTR inh: -22.7; CSC inhib: 79.8*

What do the screens show for `O=C(N/N=C/c1cc([N+](=O)[O-])ccc1Cl)c1cc(-c2ccccc2)nc2ccccc12`?
Calb FLC: 2.9; Beta cell apopt: 0.6; PfHsp90 set2: -38.6; Shn3 3UTR inh: -6.8; CSC inhib: -19.5

What do the screens show for `COc1cc(/C=C2/SC(=S)N(Cc3ccccc3)C2=O)ccc1O`?
Calb FLC: 31.0; Beta cell apopt: -1.4; PfHsp90 set2: -1.0; Shn3 3UTR inh: 3.4; CSC inhib: 100.3*

What do the screens show for `CSc1ccc(CC(=O)N2CCC(n3nccc3NC(=O)C3CC3)CC2)cc1`?
Calb FLC: 2.7; Beta cell apopt: -1.2; PfHsp90 set2: -7.2; Shn3 3UTR inh: -14.7; CSC inhib: 1.4

How did Cc1ccc(C2=NN(C(=O)CN3CCN(C4CCS(=O)(=O)C4)CC3)C(c3ccco3)C2)cc1 (configuration not stated) do in these assays?
Beta cell apopt: -1.2; PfHsp90 set2: -1.1; Shn3 3UTR inh: -26.0; CSC inhib: -11.4

Results for C#CCOCCOCCOCCNc1nc(N2CCN(C(=O)[C@H](CCC(=O)O)n3cc([C@@H](N)[C@H](C)CC)nn3)CC2)nc(N2CCN(C(=O)[C@H](CCC(=O)O)n3cc([C@@H](N)CC(N)=O)nn3)CC2)n1 ?
Beta cell apopt: -9.0; PfHsp90 set2: -22.6; Shn3 3UTR inh: -8.6

How did Cn1c(/C=N/Nc2nc3ccccc3[nH]2)nc2ccccc21 do in these assays?
Calb FLC: 79.8; Beta cell apopt: 18.2; PfHsp90 set2: 2.0; Shn3 3UTR inh: -89.6; CSC inhib: 33.1

How did COc1cccc(-c2sc3ccc(OC)cc3c2C#CC2(O)CCCCC2)c1 do in these assays?
Beta cell apopt: -13.9; PfHsp90 set2: -1.2; Shn3 3UTR inh: 19.5; CSC inhib: 104.9*

How did Oc1ccc(-c2nc3ccc4ccccc4c3c3c2CCC3)cc1O do in these assays?
Calb FLC: 10.7; Beta cell apopt: -2.7; PfHsp90 set2: 97.7*; Shn3 3UTR inh: -41.9; CSC inhib: 108.6*

Results for COc1cc(/C=C(/C#N)c2nc3ccccc3[nH]2)ccc1OCC(=O)Nc1ccccc1C ?
Beta cell apopt: 3.1; PfHsp90 set2: -16.9; Shn3 3UTR inh: -9.5; CSC inhib: 83.1*

What do the screens show for `Fc1ccc(-[n+]2nc(Nc3ccccc3)sc2-c2c(Cl)cccc2Cl)cc1`?
Calb FLC: -3.4; Beta cell apopt: 2.4; PfHsp90 set2: 3.0; Shn3 3UTR inh: 19.3; CSC inhib: 41.7
